# Compounds with a hit are over-represented: about 0.97% of the library has one in this group of screens.
# S1P4 ag: agonists of human S1P4 receptor. AID 1509. O95977. actives 0.35% (n = 220,000). S1P4-expressing cell line, agonist reporter assay. activation, % at 4.98 µM; in the data active = activation above about 11%;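 note: 0% = DMSO vehicle and 100% = reference agonist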
# S1P3 antagonist: S1P3 (human) receptor antagonism; Q99500; CHO S1P3 NFAT-BLA reporter, FRET fluorescence, antagonist mode; inhibition, % at 4.98 µM; actives 0.27% (n = 170,000); AID 485;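 active = inhibition above the plate cutoff, the mean inhibition of test wells on that plate plus 3 SD, cut at about 28% in these data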;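 note: cells challenged with S1P at its EC80 of 0.8 µM; blue over green emission ratio from cleaved BLA substrate after 4 h stimulation; 0% = S1P-stimulated wells and 100% = unstimulated DMSO-only wells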
# Target sequence (Q99500 whole entry, looked up): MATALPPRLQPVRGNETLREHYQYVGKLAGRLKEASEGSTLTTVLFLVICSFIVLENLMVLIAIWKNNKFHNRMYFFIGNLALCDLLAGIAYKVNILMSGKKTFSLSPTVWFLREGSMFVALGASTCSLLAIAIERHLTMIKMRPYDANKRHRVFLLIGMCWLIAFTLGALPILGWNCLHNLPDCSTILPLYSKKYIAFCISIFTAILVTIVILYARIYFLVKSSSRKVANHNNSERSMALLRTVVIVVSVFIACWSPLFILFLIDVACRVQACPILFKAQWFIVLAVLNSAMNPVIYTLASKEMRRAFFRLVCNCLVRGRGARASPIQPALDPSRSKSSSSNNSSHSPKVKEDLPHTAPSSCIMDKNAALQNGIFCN
# AI-2 QS mod: Vibrio harveyi AI-2 quorum sensing modulation; Vibrio harveyi JMH597 AI-2 luminescence/OD600 ratio, 9 h; hits give low values; strain lacks LuxN and CqsS sensors; 0 = neutral-control median; activity change, % at 7.5 µM; actives 0.4% (n = 300,000); in the data active = activity change below about -75%, passing the limit was not always enough; inconclusive = no clear call, values can overlap the other calls;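 note: luminescence divided by OD600 gain over 9 h not by final OD600 alone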
# S1P4 antag: antagonists of human S1P4 receptor; actives 0.26% (n = 220,000); inhibition, % at 4.98 µM; O95977; S1P4-expressing cells, antagonist mode, reporter read-out; in the data active = inhibition above about 29%;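 note: 0% = wells stimulated with agonist and 100% = vehicle wells without agonist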
# Hsp70 act: transcriptional activators of Hsp70; activation, % at 10 µM; actives 0.04% (n = 200,000); HeLa Hsp70 promoter luciferase reporter, luminescence; scaled: vehicle 0, proteasome-inhibitor control 100%;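 active = activation above the mean across all tested compounds plus 3 SD, cutoff set per campaign, cut at about 5.5% in these data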;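 note: 100% = MG132 at 30 µM as the positive control and 0% = DMSO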
# S1P4 agonist cf: confirmation of human S1P4 receptor agonists | shares compounds with S1P4 ag | S1P4 agonist cell-based reporter assay | activation, % at 4.98 µM | actives 7% (n = 740); in the data active = activation above about 12%;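 note: 0% = vehicle and 100% = full reference agonist response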
# S1P1 ag: counter-screen for S1P4 agonists: agonists of human S1P1 | shares compounds with S1P4 ag | S1P1 agonist cell-based assay, activation | activation, % at 4.98 µM | actives 4% (n = 740); in the data active = activation above about 21%;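 note: 0% = vehicle wells and 100% = reference agonist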
# S1P4 antag cf: confirmation of human S1P4 receptor antagonists; shares compounds with S1P4 antag; S1P4-expressing cell line, antagonist mode, reporter read-out; actives 71% (n = 520); inhibition, % at 4.98 µM; in the data active = inhibition above about 30%
# S1P1 antagonist: human S1P1 antagonism as S1P4 antagonist counter-screen | shares compounds with S1P4 antag | cell-based S1P1 antagonist counterscreen, inhibition | inhibition, % at 4.98 µM | actives 37% (n = 520) | AID 1564; in the data active = inhibition above about 40%;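 note: receptor stimulated with S1P near its EC80; 0% = agonist stimulated wells and 100% = vehicle only wells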
# * = called active by the depositor; ? = inconclusive; . = no result given.
SMILES,S1P4 ag,S1P3 antagonist,AI-2 QS mod,S1P4 antag,Hsp70 act,S1P4 antag cf,S1P1 antagonist,others
O=C(N/N=C/c1cn(-c2cccs2)nc1-c1ccccc1)c1ccccc1O,-1,-2,9,1,0,.,.,
Cc1cccc2nc(-c3ccco3)c(Nc3ccccc3)n12,-2,0,8,-8,0,.,.,
CCCCn1c(Nc2ccccc2)nc2ccccc21,0,.,16,4,0,.,.,
CC(=O)Oc1ccc2cc(-c3nc4ccccc4n3C)c(=O)oc2c1,30*,-25,13,36*,0,37*,-53,S1P4 agonist cf=15*;S1P1 ag=12
Cc1cc(NC(=O)CCCS(=O)(=O)c2nc(-c3cccs3)cc(C(F)(F)F)n2)no1,0,-10,9,40*,0,111*,45*,
O=C(NCc1ccco1)c1ccc2c(c1)CCO2,-1,-12,25,30*,.,3,-1,
Clc1ccc2nc(N3CCNCC3)nc(-c3ccccc3)c2c1,20*,.,36,30*,0,39*,-47,S1P4 agonist cf=13*;S1P1 ag=15
Cc1cccc(C)c1NC(=O)c1ccc(-c2ccc(Cl)cc2Cl)o1,1,.,22,96*,0,111*,-2,
Cc1cc(Br)c2c(c1)/C(=C/C(=O)c1cccs1)C(=O)N2,1,-20,16,35*,0,68*,43*,
COc1ccc(C2C=C(c3ccc(C)cc3)Nc3ncnn32)cc1 (stereo not drawn),-5,.,-2,29*,0,43*,44*,
CCOC(=O)c1nnn(-c2nonc2-n2cccc2)c1-c1cccc([N+](=O)[O-])c1,1,-9,-7,-6,0,.,.,
O=C(COc1cccc(C(F)(F)F)c1)Nc1ccc(S(=O)(=O)N2CCCCC2)cc1,.,.,-18,.,.,.,.,
C#CCOc1ccc(C2C3=C(COC3=O)Nc3cc4c(cc32)OCO4)cc1OC (stereo not drawn),0,13,34,38*,0,39*,80*,
Cc1cc(Cl)ccc1OCCCC(=O)NNC(=O)c1ccccc1O,.,.,5,.,.,.,.,
O=C1C(Cl)=C(Nc2ccc(O)cc2)C(=O)c2ccccc21,14*,-20,16,90*,.,105*,65*,S1P4 agonist cf=3;S1P1 ag=-10
Cc1ccc(NC(=O)c2ccc([N+](=O)[O-])o2)cc1S(=O)(=O)N1CCOCC1,-2,-3,59,68*,0,88*,42*,
COc1ccc(N2C(=O)C(CC(=O)Nc3ccccc3)N(Cc3ccccn3)C2=S)cc1 (stereo not drawn),-1,2,7,-13,0,.,.,
CS(=O)(=O)c1nc(-c2ccc(F)cc2)cc(C(F)(F)F)n1,-3,-10,?,70*,2,117*,21,
CCN(CC)c1ccc2cc(NC(=O)CCC(=O)O)c(=O)oc2c1,2,34,30,32*,0,59*,45*,
COCCC1CCCCN1C(=O)c1cc(COc2cccc(C(C)=O)c2)on1 (stereo not drawn),.,.,-15,.,.,.,.,
Cc1nn(-c2ccccc2)c(Cl)c1/C=N/NC(=O)c1ccco1,-1,.,22,0,0,.,.,
CN(Cc1ccccc1)C(=O)COC(=O)c1ccc(Cl)cc1N,-2,-10,17,1,0,.,.,
Cc1cc(C)cc(NC(=O)c2ccc([N+](=O)[O-])o2)c1,-2,3,-110*,63*,1,89*,4,
CCn1c(Cl)c(C=O)s/c1=N\S(=O)(=O)c1ccccc1,-3,18,25,88*,.,120*,119*,
CC(C)=CCN1CCNC(=O)C1CC(=O)NCc1nc(C)c(C)s1 (stereo not drawn),-3,-30,14,-7,0,.,.,
COc1ccc(OC)c(S(=O)(=O)N/N=C(/C)c2ccc3c(c2)OCO3)c1,.,.,12,.,.,.,.,
